This note sets out measurements from PubChem BioAssay (NCI).

Common to all, as to experiment: NCI-60 one-dose screen, 48 h (100 = growth as untreated, 0 = no growth, -100 = all killed)
Details in all cases: 10 µM unless noted

For test [1], the system named is T-47D breast.
Test [2] concerns BT-549 breast.
The test system of test [3] is MDA-MB-435 melanoma.
Test [4] deals with SW-620 colon.
The test system of test [5] is MCF7 breast.
The test system of test [6] is HCT-116 colon.
The subject of test [7] is HCC-2998 colon.
Test [8] relates to KM12 colon.

The panel holds about 83,000 compounds, 20% with a hit somewhere; the sample as a whole holds those more often.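 Treatment: one concentration, 48 hours, 96-well format. Scoring: percent growth, with anything below 10 considered active.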 Unmarked numbers belong to inactive results. Calls of active or inactive are those of the source.

For `O=C(N/N=C/c1ccncc1)c1ccccc1Nc1cccc(C(F)(F)F)c1`, the growth in test [1] was 58.2%; in test [2], 69.3%; in test [3], 112%; in test [4], 95.7%; in test [5], 104%; in test [6], 69.2%. For the same compound, the growth in test [7] was 77.8%.

Turning to `COc1ccc(C(=O)/C=C/c2c(OC)cc(OC)cc2OC)c(OC)c1`, the growth was 19% in test [1]; 12.3% in test [2]; -20.2% (active) in test [3]; 16.6% in test [4]; 21.4% in test [5]; 18.2% in test [6]. In addition, the growth in test [7] was 41.7%.

For `C=C1C(=O)O[C@H]2[C@H]1CC/C(COC(=O)/C=C/c1c[nH]c3ccccc13)=C\CC[C@@]1(C)O[C@@H]21`, the growth in test [1] was -68.3% (active); in test [2], -69.6% (active); in test [3] it was -88.5% (active); in test [4], -74.7% (active); in test [5], -40.1% (active); in test [6], -83.8% (active). In test [7], the growth is -88.1% (active).

Take `CCC(C)C(N)C(=O)NNc1n[nH]c(=S)n1N` (stereo not given): the growth is 104% in test [1]; 104% in test [2]; 103% in test [3]; 96.9% in test [4]; 96.9% in test [5]; 108% in test [6]. The growth was 106% in test [7] and 104% in test [8].

`CC[C@@]12C=CCN3CC[C@]4(c5cc(NC(=O)COc6cc(OCC(=O)Nc7cc8c(cc7OC)N(C)[C@H]7[C@@](O)(C(=O)OC)[C@H](OC(C)=O)[C@]9(CC)C=CCN%10CC[C@]87[C@@H]%109)cc7oc(-c8ccccc8)cc(=O)c67)c(OC)cc5N(C)[C@@H]4[C@](O)(C(=O)OC)[C@H]1OC(C)=O)[C@H]32`: the growth in test [1] is 77.3%; in test [2], 61.4%; in test [3], 42%; in test [4] it was 20.3%; in test [5], 26.1%; in test [6], 0.866% (active). Further, the growth was -8.78% (active) in test [7] and -39.3% (active) in test [8].

With `O=C1Nc2ccccc2/C1=C\c1cccc(/C=C2/C(=O)Nc3ccccc32)n1`, the growth was -51.6% (active) in test [1]; -86.4% (active) in test [2]; -73.6% (active) in test [3]; -75.9% (active) in test [4]; -69.9% (active) in test [5]; -65.6% (active) in test [6]. The growth in test [7] is -84.1% (active); in test [8], -83.1% (active).

With `Cc1nc2sc(C(=O)Nc3cccc(Br)c3)c(N)c2cc1C(=O)c1ccc(C(F)(F)F)cc1`, the growth in test [1] was 95.1%; in test [2], 95.7%; in test [3] it was 87.9%; in test [4], 72.2%; in test [5], 70%; in test [6], 56.1%. In addition, the growth in test [7] was 86.9%; in test [8], 84.8%.

`NC(=O)C1(N2CCCCC2)CCN(CCCC(=O)c2ccc(F)cc2)CC1`: the growth in test [1] was 44%; in test [2] it was 56.3%; in test [3], -48.3% (active); in test [4] it was 19.6%; in test [5] it was 20%; in test [6], 19.3%. Further, the results for the growth in test [7] and in test [8] were 11% and 15.8%, respectively.

Consider `Cc1ccc2[nH]c(=S)n(-c3ccc(S(=O)(=O)Nc4ccc(Cl)nn4)cc3)c(=O)c2c1`, for which the growth was 96.7% in test [1]; 83.3% in test [2]; 102% in test [3]; 96.2% in test [4]; 95% in test [5]; 39.7% in test [6]. For the same compound, the growth in test [7] and in test [8] was 104% in each case.

On to `Nc1ncc(C#Cc2cncc(NC(=O)c3cccc(C(F)(F)F)c3)c2)c2cccnc12`, for which the growth in test [1] is 76.3%; in test [2], 63.1%; in test [3] it was 22.9%; in test [4] it was 49.3%; in test [5] it was 4.41% (active); in test [6], 21.8%. For the same compound, the growth in test [7] was 47.1%; in test [8], 19%.

As for `Cc1nc2sc(C(=O)Nc3ccccc3)c(N)c2cc1C(=O)c1ccc(C(F)(F)F)cc1`, the growth in test [1] is 97.2%; in test [2] it was 100%; in test [3], 94.1%; in test [4], 99.5%; in test [5], 90.7%; in test [6] it was 76.8%. The growth in test [7] is 104%; in test [8], 108%.

As for `COc1ccc(NC(=O)c2sc3nc(C)c(C(=O)c4ccc(OC)cc4)cc3c2N)cc1`, the growth in test [1] was 59.6%; in test [2], 49.1%; in test [3] it was -26.2% (active); in test [4], 34.9%; in test [5] it was 25.3%; in test [6] it was 21.8%. The growth in test [7] is 89.4%; in test [8], 46.9%.

In the case of `CCCC1C(C(=O)OCC)=C(N)Oc2cc(O)ccc21` (stereo not given), the growth in test [1] was 88.8%; in test [2], 94%; in test [3], 90.6%; in test [4] it was 97.1%; in test [5], 103%; in test [6] it was 88.3%. For the same compound, the growth in test [7] is 105%; in test [8], 98.2%.

For the compound `CC1NC(=S)NC(=O)/C1=C/c1cc(=O)oc2c1ccc1ccccc12` (stereo not given), the growth in test [1] is 93.4%; in test [2], 87.7%; in test [3], 105%; in test [4], 95.5%; in test [5] it was 89.9%; in test [6], 91.8%. In addition, the results for the growth in test [7] and in test [8] were 105% and 99.6%, respectively.

Regarding `Fc1ccc(C2CC(c3cccc(Nc4ccncc4)c3)=NN2c2ccc(Cl)cc2)cc1` (stereo not given), the growth in test [1] is 80.9%; in test [2] it was 105%; in test [3], -6.55% (active); in test [4] it was -74% (active); in test [5] it was 6.6% (active); in test [6], 101%. Further, the growth in test [7] is 16.7%; in test [8], 19.5%.

Turning to `O=C(OCc1nc2nc(Cl)nc(N3CCOCC3)c2[nH]1)n1ccnc1`, the growth is -49.2% (active) in test [1]; 9.52% (active) in test [2]; -55.1% (active) in test [3]; -59.1% (active) in test [4]; 4.72% (active) in test [5]; -82.4% (active) in test [6]. In addition, the growth in test [7] is 65.3%; in test [8] it was 13.7%.

Regarding `CCNC(=S)NNC(=O)c1cc2ccc1CCc1ccc(cc1)CC2`, the growth in test [1] was 95.8%; in test [2], 102%; in test [3], 100%; in test [4], 101%; in test [5], 93.6%; in test [6] it was 92.5%. Moreover, the growth in test [7] was 103%; in test [8], 102%.

For the compound `CCc1nc(C)cn1C(=O)OCc1nc2nc(Cl)nc(N3CCOCC3)c2[nH]1`, the growth in test [1] was -47.9% (active); in test [2], -18.8% (active); in test [3], -73.6% (active); in test [4], -47.9% (active); in test [5], -22.4% (active); in test [6] it was -71.5% (active). In addition, the growth is 26.5% in test [7] and 20.8% in test [8].

As for `O=C(NCCN1CCOCC1)OCc1nc2nc(Cl)nc(N3CCOCC3)c2[nH]1`, the growth in test [1] was 63.2%; in test [2], 13.1%; in test [3], -28.9% (active); in test [4] it was 23.9%; in test [5], 20.2%; in test [6] it was 8.45% (active). Also, the growth in test [7] is 77.8%; in test [8], 3.29% (active).

`S=c1[nH]cccc1-c1nnc2n1Nc1nc3ccc(Cl)cc3cc1CS2`: the growth in test [1] is 89.5%; in test [2], 96.3%; in test [3], 103%; in test [4], 98.8%; in test [5], 86.5%; in test [6], 86.6%. The growth was 106% in test [7] and 104% in test [8].

In the case of `COc1cccc2c1C(=O)c1c(O)c3c(c(O)c1C2=O)C[C@@](O)(C(=O)CO)C[C@@H]3O[C@H]1C[C@H](N)[C@@H](O)[C@H](C)O1`, the growth was 4.43% (active) in test [1]; -39% (active) in test [2]; -77.6% (active) in test [3]; 0.619% (active) in test [4]; 4.48% (active) in test [5]; 5.25% (active) in test [6]. Further, the growth in test [7] is -22.8% (active); in test [8] it was 1.25% (active).

For the compound `CC(=O)N1c2ccccc2NC2=C(C(=O)N(Cc3ccccc3)C2(C)C)C1c1ccco1` (stereo not given), the growth in test [1] was 35.1%; in test [2], 47.6%; in test [3], -56.2% (active); in test [4], 21.7%; in test [5] it was 15.3%; in test [6], 7.52% (active). In addition, the growth in test [7] is 3.73% (active); in test [8], 14.8%.

`CC[C@H](CC[C@@H](C)[C@H]1CC[C@H]2[C@@H]3CC=C4C[C@@H](OCCc5nn[nH]n5)CC[C@]4(C)[C@H]3CC[C@]12C)C(C)C`: the growth in test [1] was 90.2%; in test [2], 116%; in test [3] it was 112%; in test [4], 121%; in test [5] it was 101%; in test [6], 95.1%. Besides, the growth in test [7] is 109%; in test [8], 100%.

Regarding `CC(=O)N1c2ccccc2NC2=C(C(=O)N(C)C2(C)C)C1C` (stereo not given), the growth in test [1] was 28.7%; in test [2] it was 69.5%; in test [3], -67.8% (active); in test [4], 24.2%; in test [5], 16.4%; in test [6], 24.9%. The growth in test [7] is 60.8%; in test [8], 19.8%.

For `COc1ccc(Cc2nc3cc(OC)c(OC)cc3c(=O)[nH]2)cc1`, the growth in test [1] is 96%; in test [2] it was 159%; in test [3], 87.3%; in test [4], 14.3%; in test [5], 91.6%; in test [6], 72.6%. Also, the growth was 53.7% in test [7] and 18.9% in test [8].

`COc1cc(-c2cc(=O)oc3cc(O)ccc23)cc(OC)c1OC`: the growth in test [1] is 83.5%; in test [2], 97.4%; in test [3], 100%; in test [4] it was 96%; in test [5], 94%; in test [6], 86.5%. The growth is 100% in test [7] and 85.7% in test [8].

`CCCCCOc1ccc(/C=N/Nc2cc(C)nc3ccc(Br)cc23)cc1`: the growth in test [1] is 83.4%; in test [2], 103%; in test [3], -46.9% (active); in test [4], -61.2% (active); in test [5], -73% (active); in test [6], -79.9% (active). For the same compound, the growth is -58.3% (active) in test [7] and -65.5% (active) in test [8].

On to `CC(=O)c1c(-c2ccc(OC(F)(F)F)cc2)nc2ccccn12`, for which the growth in test [1] is 80.6%; in test [2], 91.3%; in test [3] it was 102%; in test [4], 105%; in test [5], 89.8%; in test [6] it was 80.8%. Further, the growth in test [7] is 105%; in test [8], 97%.

In the case of `Cn1c2c(Cl)c(Cl)ccc2c2cc(N)[nH]c(=O)c21`, the growth in test [1] is 79.7%; in test [2] it was 64.2%; in test [3], 107%; in test [4], 77.8%; in test [5], 72.4%; in test [6] it was 83.1%. Further, the growth in test [7] is 85%; in test [8], 94.2%.

On to `OC(c1ccccc1)c1ccccn1` (stereo not given), for which the growth in test [1] was 87.4%; in test [2], 93.4%; in test [3] it was 104%; in test [4] it was 102%; in test [5], 102%; in test [6] it was 103%. Besides, the figures for the growth in test [7] and in test [8] were 104% and 102%, respectively.

For `COc1cc(C2CC(c3cccc(Nc4ccncc4)c3)=NN2c2ccccc2)cc(OC)c1OC` (stereo not given), the growth in test [1] was 82.3%; in test [2] it was 59.4%; in test [3], -72.9% (active); in test [4], -25.9% (active); in test [5], 13.7%; in test [6] it was 32%. The growth in test [7] was 20.2%; in test [8], 7.46% (active).
